{"source": "PubChem BioAssay (NCI)", "note": "Values joined by “and” are separate entries in the source; they are usually repeats but may differ in a detail not shown here. Equal values may be shown once. Compounds without any hit were thinned out: in the full panel of roughly 79,000, 15% have a hit. A number with no mark means an inactive call. Active and inactive are the calls of the source. No stated cut-off is given here; in the data, active means growth inhibition above about 70%; inactive means the rest."}
{"experiment": "NCI Yeast Anticancer Drug Screen. Data for the cln2 rad14 strain (AID 165);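 further: 0% = growth equal to vehicle treated cultures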", "settings": "S. cerevisiae cln2 rad14 strain, at 5.0 µM (retest, dose inferred, filed as 0.5), hits give high values", "how_it_was_run": "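Each compound was tested on cln2 rad14 yeast. Inhibition of growth was calculated against vehicle-exposed controls.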"}
{"smiles": "O=C1/C(=C/c2ccccc2)CCCC1CN1CCCCC1", "note": "(centres undefined)", "growth inhibition": "65%"}
{"smiles": "CCOC1(c2cccc([N+](=O)[O-])c2)c2ccccc2Oc2ccccc21", "growth inhibition": "12%"}
{"smiles": "N/C(=N/N=C/c1cc(Br)cc(Br)c1O)NO", "growth inhibition": "7%"}
{"smiles": "C[Si](C)(C)/C=C/CCNC(C#N)c1ccccc1", "note": "(centres undefined)", "growth inhibition": "32%"}
{"smiles": "CCCCCCCCCCCCCCCCOP(=O)(O)OCC(N)C(=O)O", "note": "(centres undefined)", "growth inhibition": "6%"}
{"smiles": "O=[N+]([O-])c1cc(S(=O)(=O)Nc2ccccc2)ccc1Nc1ccccc1", "growth inhibition": "68%"}
{"smiles": "COc1cc2ccnc(-c3c4ccccc4c(N)c4c(OC)c(OC)ccc34)c2cc1OC", "growth inhibition": "22%"}
{"smiles": "CCOC(=O)C(Br)C(Br)c1ccccc1Cl", "note": "(centres undefined)", "growth inhibition": "13%"}
{"smiles": "Cc1cc(C)c(NC(=S)NC(=O)c2ccccc2)cc1C", "growth inhibition": "-4%"}
{"smiles": "CNCCCNc1c2ccccc2nc2cccc([N+](=O)[O-])c12", "growth inhibition": "77% (active)"}
{"smiles": "CNC(=O)OCc1c(COC(=O)NC)c(-c2ccc(Cl)cc2)n2c1CCC2", "growth inhibition": "30%"}
{"smiles": "CCCCCCOC(=O)NCCOC(=O)Nc1ccccc1", "growth inhibition": "5%"}
{"smiles": "C[C](C)(C)[Ge]([O][Ge]([c]1ccccc1)[c]1ccccc1)([O][Ge]([c]1ccccc1)[c]1ccccc1)[C](C)(C)C", "growth inhibition": "26%"}
{"smiles": "CCc1c(Cl)c(C)cc(O)c1Cl", "growth inhibition": "32%"}
{"smiles": "Cc1nc(Nc2ccccc2[N+](=O)[O-])sc1C(=O)CC(=O)C(=O)Nc1c(C(C)C)cccc1C(C)C", "growth inhibition": "35%"}
{"smiles": "O=[N+]([O-])c1cccc2nc3ccccc3c(NCCCn3ccnc3[N+](=O)[O-])c12", "growth inhibition": "52%"}
{"smiles": "CCCCCCC(O)CNCc1ccnc2ccc(OC)cc12", "note": "(centres undefined)", "growth inhibition": "14%"}
{"smiles": "C=C1CCC(O)C/C1=C/C=C1\\CCCC2(C)C1CCC2C(C)CCCC(C)C", "note": "(centres undefined)", "growth inhibition": "9%"}
{"smiles": "NC1=NNC2(C(N)=N1)c1ccccc1-c1ccccc12", "growth inhibition": "3%"}
{"smiles": "COc1cc2cc3c4cc(OC)c(OC)cc4cc[n+]3c(C)c2cc1OC", "growth inhibition": "61%"}
{"smiles": "COC(=O)NC1C(C)OC(OC2C/C=C(/C)C3C=CC4C(OC5CC(OC6CC(O)C(OC7CC(O)C(OC)C(C)O7)C(C)O6)C(O)C(C)O5)C(C)CC(C)C4C3(C)/C(O)=C3\\C(=O)OC4(CC(C)C(CO)=CC4/C=C\\2C)C3=O)CC1(C)[N+](=O)[O-]", "note": "(centres undefined)", "growth inhibition": "44%"}
{"smiles": "O=C1CSC(c2cccc(Cl)c2)N1c1ccc(-c2ccc(-n3c(-c4ccccc4)nc4ccccc4c3=O)cc2)cc1", "note": "(centres undefined)", "growth inhibition": "31%"}
{"smiles": "CCOC(=O)C(C(=O)OCC)=P(c1ccccc1)(c1ccccc1)c1ccccc1", "growth inhibition": "0%"}
{"smiles": "COc1ccc(N=CN(C)C)c(C)c1", "growth inhibition": "63%"}
{"smiles": "Cc1cc(S(=O)(=O)Nc2nnc3cnc4ccccc4n23)c(S)cc1Cl", "growth inhibition": "48%"}
{"smiles": "O=C(Oc1ccc2c(c1)CN(Cc1ccccc1)CO2)c1ccccc1", "growth inhibition": "-16%"}
{"smiles": "CN(C)[C@@H]1C(=O)C(C(N)=O)=C(O)[C@@]2(O)C(=O)C3=C(O)c4c(O)cccc4C[C@H]3C[C@@H]12", "growth inhibition": "61%"}
{"smiles": "O=[N+]([O-])c1ccc2c(c1)/C(=N/N=C1c3ccccc3Cc3ccccc31)c1cc([N+](=O)[O-])cc([N+](=O)[O-])c1-2", "growth inhibition": "25%"}
{"smiles": "Cc1cc(N(CCOS(C)(=O)=O)CCOS(C)(=O)=O)ccc1C=Nc1ccc(-c2nc(Cc3ccccc3)sc2C)cc1", "growth inhibition": "29% and 0%"}
